A selection: hits, their analogues and other compounds. The true share with any hit is near 2.7%.
TrxR1 substrate – qHTS Assay for Substrates of Mammalian Selenoprotein Thioredoxin Reductase 1 (TrxR1): qHTS | Thioredoxin reductase 1, cytoplasmic (Rattus norvegicus), O89049 | hit rate 0.01% among 390,000 | purified TrxR1 substrate turnover, NADPH consumption readout | Potency, µM (doses to about 114 µM), for the others: top-dose activity change, negative = substrate turnover; further: potency means the concentration at half of the fitted maximal effect; on the % scale 0 is the no-effect control and ±100 the full control effect; nearly all actives have a fitted effect of over 50% in size
Target sequence (O89049 whole entry, looked up): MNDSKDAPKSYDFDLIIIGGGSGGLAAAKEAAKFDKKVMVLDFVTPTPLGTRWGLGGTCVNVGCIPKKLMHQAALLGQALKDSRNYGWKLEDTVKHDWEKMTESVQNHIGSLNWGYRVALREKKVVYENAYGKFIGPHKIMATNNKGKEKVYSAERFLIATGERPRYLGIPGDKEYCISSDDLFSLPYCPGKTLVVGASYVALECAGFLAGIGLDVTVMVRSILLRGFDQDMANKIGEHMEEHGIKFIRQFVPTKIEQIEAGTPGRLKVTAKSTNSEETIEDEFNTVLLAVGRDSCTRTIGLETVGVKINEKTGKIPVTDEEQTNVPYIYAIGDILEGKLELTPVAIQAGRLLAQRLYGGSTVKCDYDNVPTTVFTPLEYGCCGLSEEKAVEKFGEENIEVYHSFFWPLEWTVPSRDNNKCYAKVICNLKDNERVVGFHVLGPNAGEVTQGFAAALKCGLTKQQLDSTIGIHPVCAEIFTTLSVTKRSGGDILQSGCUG
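Rat TrxR1, dispensed at 90 nM, was prereduced with 400 uM NADPH (final) for 5 min at ~22 deg C, then incubated with compound 15 min before 400 uM selenite. A first-read NADPH fluorescence drop versus no-compound background flagged substrates.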
rTrxR1 inhibitor – qHTS Assay for Inhibitors of Mammalian Selenoprotein Thioredoxin Reductase 1 (TrxR1): qHTS. recombinant rTrxR1, NADPH fluorescence consumption, selenite substrate. AID 588453, 2011. hit rate 1% among 390,000. Potency, µM (doses to about 114 µM), for the others: at the highest dose activity change, negative = inhibition, most hits filed as inhibitors; further: potency means the concentration at half of the fitted maximal effect; on the % scale 0 is the no-effect control and ±100 the full control effect; nearly all actives have a fitted effect of over 65% in size
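Rat TrxR1 (90 nM in the dispensed reagent) was pre-reduced with 400 uM NADPH for 5 min at room temperature, then incubated with compound for 15 min. After 400 uM selenite was added, NADPH fluorescence (Ex 340/Em 450 nm) was followed for 8 min.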
GLP1R ag – qHTS of GLP-1 Receptor Agonists | Potency, µM (series often up to 45.6 µM), for inactives: at the highest dose activation, actives largely listed as activators | hit rate 0.007% among 380,000 | HEK293 GLP-1R CRE-luciferase, luminescence, 4-6 h; cells express a hypersensitive GLP-1R form | AID 624172, 2012 | Glucagon-like peptide 1 receptor (Homo sapiens), P43220; further: potency means the concentration at half of the fitted maximal effect; % of control where 0% means no effect
mIDH1 inhibitor – qHTS for Inhibitors of mutant isocitrate dehydrogenase 1 (IDH1): qHTS. Isocitrate dehydrogenase [NADP] cytoplasmic (Homo sapiens), O75874. IDH1-R132H enzyme, NADPH consumption, diaphorase/resazurin fluorescence. Potency, µM (top dose mostly 76.6 µM), without a hit: at the top dose activity change, negative = inhibition, most hits filed as inhibitors. hit rate 0.093% among 390,000; further: potency means the concentration at half of the fitted maximal effect; on the % scale 0 is the no-effect control and ±100 the full control effect; nearly all actives have a fitted effect of over 65% in size
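IDH1-R132H (0.5 ug/mL dispensed) in pH 7.5 Tris buffer was preincubated 30 min with compound, then given a substrate mix of 0.016 mM NADPH and 2 mM alpha-KG for 80 min at room temperature; remaining NADPH was read by diaphorase/resazurin fluorescence.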
HEK293 tox – qHTS of GLP-1 Receptor Inverse Agonists: Cytotox Screen; Potency, µM (highest dose often 38.3 µM), inactives show top-dose activity change, negative = inhibition, usual class: inhibitors; HEK293 cAMP-luciferase reporter cells, luminescence, 24 h; hit rate 0.13% among 410,000;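 further: loss of luciferase light is scored as toxicity; potency means the concentration at half of the fitted maximal effect; on the % scale 0 is the no-effect control and ±100 the full control effect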
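Here, cytotoxicity is scored as loss of luminescence. The MLSMR collection was tested on cells seeded in medium containing 10% Nu serum, with a 24 hr compound exposure preceded by 12 hours of culture.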
GLP-1R inv ag – qHTS of GLP-1 Receptor Inverse Agonists (Inhibition Mode). Glucagon-like peptide 1 receptor (Homo sapiens), P43220. HEK293 GLP-1R CRE-luciferase, luminescence, 24 h; GLP-1R form is constitutively active. Potency, µM (series often up to 38.3 µM), for inactives: at the highest dose activity change, negative = inhibition, usual class: inhibitors. hit rate 1.6% among 410,000; further: potency means the concentration at half of the fitted maximal effect; on the % scale 0 is the no-effect control and ±100 the full control effect; nearly all actives have a fitted effect of over 55% in size
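Stable HEK293 clone (constitutively active GLP-1R + cAMP-response luciferase); 200 cells/uL plated, 12 h pre-culture, compound 24 hr, 37 deg C/5% CO2; detection reagent 12 min RT; luminescence.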
Resorufin autofl – qHTS for Inhibitors of mutant isocitrate dehydrogenase 1 (IDH1): Cherrypicks Autofluorescence Interference; shares compounds with mIDH1 inhibitor; Resorufin detection reagent fluorescence interference, cell-free; inhibition of signal, % at 51.2 µM; 750 tested, under 10 active; AID 623980, 2012;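 further: 0% = wells with normal resorufin and full inhibition = wells lacking resorufin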
WT IDH1 inh – qHTS for Inhibitors of mutant isocitrate dehydrogenase 1 (IDH1): Cherrypicks in WT IDH1. shares compounds with mIDH1 inhibitor. WT IDH1 enzyme, NADPH diaphorase/resazurin fluorescence. Potency, µM (highest dose often 115 µM), inactives show top-dose activity change, negative = inhibition, hits mostly inhibitors. hit rate 9% among 750. AID 623995, 2012;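 further: potency means the concentration at half of the fitted maximal effect; 0% = full WT IDH1 enzyme control and full inhibition = no enzyme wells; nearly all actives have a fitted effect of over 55% in size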
IDH1 R132H conf – qHTS for Inhibitors of mutant isocitrate dehydrogenase 1 (IDH1): Confirmation of Cherrypicks; IDH1 R132H enzyme, NADPH diaphorase/resazurin fluorescence; Potency, µM (top dose mostly 76.6 µM), for the others: at the top dose activity change, negative = inhibition, most hits filed as inhibitors; hit rate 83% among 750; AID 624002, 2012; shares compounds with mIDH1 inhibitor; further: potency means the concentration at half of the fitted maximal effect; nearly all actives have a fitted effect of over 50% in size
* = called active by the depositor; ? = inconclusive; . = not tested or not shown; [ ] = remark or other dose. The call rests on the fitted dose curve; in most records, active means well fitted curve in the direction sought with a large enough effect; inconclusive means small, poorly fitted or top-dose-only effect, or another doubt; inactive means no such curve, though single readings can be large; an effect the other way counts as inactive or inconclusive.

SMILES | TrxR1 substrate | rTrxR1 inhibitor | GLP1R ag | mIDH1 inhibitor | HEK293 tox | GLP-1R inv ag | Resorufin autofl | WT IDH1 inh | IDH1 R132H conf
COc1cccc(Cn2c(=O)n(-c3cccc(Cl)c3C)c(=O)c3c4c(sc32)CN(C(C)=O)CC4)c1 | 3.7%[57.1 µM] | 15.5%[57.1 µM] | . | 35.5µM* | -12.9% | 11.5% | 0.7 | 20µM* | 25.1µM*
Cc1ccc(NC(=O)CSc2nc(=O)n(Cc3cccnc3)c3c2CCC3)cc1F | 2.2%[57.1 µM] | 9.2%[57.1 µM] | . | 2.9% | -3.2% | 27.5% | . | . | .
O=C1c2[nH]nc(-c3ccccc3O)c2C(c2cccc(Cl)c2)N1Cc1cccnc1 (stereo unspecified) | -3.7% | 9.3% | . | ? | -28.9% | -7.5% | 1.9 | 2.4% | 28.2µM*
O=C(CCl)c1ccc2c(c1)CCN2C(=O)C1CCCCC1 | -4.1% | ? | 1.3% | ? | -16.1% | 8.1% | 0.2 | 8.2% | 39.8µM*
COc1ccc(N2C(=O)CCSC23C(=O)N(Cc2ccc(F)cc2)c2ccccc23)cc1Cl (stereo unspecified) | -3.9% | 15.5% | . | ? | -18.1% | ? | 2.8 | 0.5% | 31.6µM*
CCCN1CNc2c(c(=O)[nH]c(=S)n2CCc2ccccc2Cl)C1 | 7.6% | 9.0% | . | . | . | . | . | . | .
Cc1cc(C)c(-c2n[nH]c3c2C(c2ccccc2F)N(Cc2ccco2)C3=O)c(O)c1 (stereo unspecified) | -1.1% | -1.2% | . | ? | -13.1% | ? | -7.8 | 7.0% | ?
Cc1cc(C)cc(N(CC(=O)NC2CCCCC2)C(=O)c2ccc(C)s2)c1 | 8.2% | 9.8% | 6.4% | ? | -27.6% | 19.6% | 3.1 | 1.7% | 20µM*
COc1cccc(C(=O)COC(=O)c2cc(-c3cccs3)nc3ccccc23)c1 | 73.7% | 50.7% | . | -5.2% | -2.8% | -26.5% | . | . | .
COc1cc2cnc(-c3ccccc3)c(-c3ccc(C(F)(F)F)cc3)c2cc1OC | 5.2%[57.1 µM] | 14.7%[57.1 µM] | 1.5% | ? | 6.6% | 1.1% | -2.8 | -0.6% | 15.8µM*
CCN(CC)S(=O)(=O)c1ccc(NC(=O)c2nn(C)c3c2CSc2ccccc2-3)cc1 | 0.4% | 23.7% | . | 0.0% | 2.3% | -2.9% | . | . | .
CC(=O)N/N=C/C1=CCC2CC1C2(C)C (stereo unspecified) | -10.3% | -5.7% | 7.2% | -13.4% | -3.6% | 16.8% | . | . | .
Cc1cccc(N=C2Sc3nc4c(C)c(C)ccc4cc3CN2CCN2CCOCC2)c1 | -5.0% | 3.3% | 6.3% | ? | -16.9% | 0.0% | 8.1 | 4.9% | 11.2µM*

Bioassay records from PubChem.
